# This is one part of a sample in which hits are shown more often than they occur. How many sequences the whole screen found active is unknown. A number with no mark means an inactive call.
# Test system: T1, Caupolican (Caup) homeodomain DNA-binding domain
# T1 sequence: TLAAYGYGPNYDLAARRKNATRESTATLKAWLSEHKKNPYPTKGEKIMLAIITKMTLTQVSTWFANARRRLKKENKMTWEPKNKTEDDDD
# Assay: PBM E-score (8-mer, recovered from the published 9-mer minima) (E-score (dimensionless, -0.5 to 0.5)); Drosophila protein; higher = stronger relative binding preference, active = 0.31 or more
# How it was run: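 An enrichment score, with higher meaning stronger, expresses relative binding preference for each short DNA word. The protein used was Caup's homeodomain DNA-binding domain (residues 214-303), produced by in vitro transcription and translation and tested at 100 nM on custom-designed protein binding microarrays. The 8-mer values were recovered from published 9-mer scores, each equal to the lower of its two constituent 8-mer scores.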
row,Sequence,PBM E-score
1,ATAGTCGG,-0.0656
2,ATGATGTC,0.312 (active)
3,CTGTACTA,0.156
4,AACACATA,0.323 (active)
5,TGACACAA,0.259
6,TAGGTACA,0.271
7,CTGACAAC,0.281
8,AGCGTAGC,-0.111
9,GACAACGA,0.179
10,ATATGCGA,0.0126
11,AACACTAA,0.166
12,CACTGCCC,-0.0974
13,GCATGTCC,0.31 (active)
14,GCAGTCGA,-0.135
15,AACATCTA,0.252
16,CCTACCGA,-0.0361
17,TATGTTCA,0.324 (active)
18,AGTTTTGA,0.0657
19,AAAGCCCC,-0.238
20,ATCGTGTA,0.407 (active)
21,ACATGCAC,0.393 (active)
22,GAAAGCAC,0.0573
23,CGAGCTCA,-0.105
24,GCCTGTAC,0.164

row,Sequence,PBM E-score
1,AGAAAGCA,0.0369
2,AACAAAAA,0.141
3,AACACGCT,0.267
4,AGTGTAAG,0.215
5,TCTGTTCA,0.0822
6,CCGAGAAC,-0.0456
7,GTACAATA,0.306
8,TAAGTAGA,0.11
9,GTCGCCAA,-0.0201
10,CCATGACA,0.137
11,ACGTACCT,0.0612
12,CCCATAGG,-0.163
13,CTGTTTGA,0.188
14,TAATTACA,0.335 (active)
15,AACATGTC,0.424 (active)
16,AAACTACA,0.331 (active)
17,CAATTACG,0.0582
18,GCACACCC,-0.143
19,AGACAGGC,-0.00368
20,GATACATA,0.321 (active)
21,TAAATATA,0.187
22,ACCATGGC,0.0502
23,ATGTTAGA,0.329 (active)
24,ATGGCGTA,0.002

row,Sequence,PBM E-score
1,CGCGAACG,-0.0783
2,ATCCCGAC,-0.0204
3,ATAACATG,0.424 (active)
4,CTTTGCGA,-0.0806
5,AATGTCAA,0.235
6,GAACAGTA,0.173
7,CGTGTAAA,0.377 (active)
8,CCATGAAA,0.00449
9,AAGCTCCT,-0.0876
10,TCTGTCAA,0.157
11,AGCGAGCG,-0.0955
12,ATTACAAC,0.37 (active)
13,GAAATGTC,0.114
14,TAACAACA,0.406 (active)
15,TATTCTCA,0.0911
16,CTTTGCTC,-0.0311
17,AACAAATA,0.287
18,GCTTACAC,0.169
19,AACTACAA,0.342 (active)
20,AGTGGGTC,-0.178
21,ACCATGTC,0.408 (active)
22,ATGACAGC,0.202
23,ATATGCAA,0.123
24,GATAAGGA,0.0879

row,Sequence,PBM E-score
1,ATCCAATC,0.102
2,AACATATC,0.303
3,CTGATGTC,0.212
4,GTGTATCA,0.276
5,GCAGTACA,0.196
6,CTCCCGAA,-0.138
7,AATGTACG,0.153
8,AACTTGTG,0.147
9,AGCTAGTA,0.108
10,GTCGTATA,0.165
11,GCATGTAA,0.409 (active)
12,ACGTACAA,0.288
13,AAGTACGA,0.113
14,TATAGAAA,0.118
15,ATCACTAG,0.138
16,CTGTTTTC,0.134
17,ATATAGCC,0.0657
18,AAACATAG,0.267
19,CTCGTACA,0.238
20,CATGTTGA,0.38 (active)
21,AGGGCAGC,-0.267
22,AGCCCATG,0.00842
23,GTCGTACA,0.352 (active)
24,ACATGGAG,0.257

row,Sequence,PBM E-score
1,AACGATGT,0.35 (active)
2,CAGTTAAG,0.0884
3,CTGTCAAA,0.164
4,AGAGTCCC,-0.228
5,GGTCAACA,0.159
6,CTGATGTA,0.251
7,ACTAGCTC,0.0549
8,ATCCTCCG,-0.0647
9,TACATATA,0.379 (active)
10,AATATTGC,0.153
11,AAACAAAA,0.189
12,ACGTGGCG,-0.111
13,AACAACTA,≥ 0.319 (active)
14,ACCCTGGG,-0.105
15,GTCGGCCA,-0.0886
16,GTGTACCA,0.308
17,ACATAAGG,0.2
18,ATTGCCAG,-0.0611
19,ATGTAAAG,0.317 (active)
20,GATTTACA,0.246
21,CTGACTGC,-0.0466

# From the supplement of paper PMC3724861
